This is part of a sample that, as a whole, favours compounds with a hit. Of some 79,000 tested, about 15% had one in any assay. A number with no mark means an inactive call. Activity calls are given as the source filed them. Cut-off read from the data, not from the text of the source: active = growth inhibition above about 70%; inactive = the rest.
Key:
[1] = NCI Yeast Anticancer Drug Screen. Data for the rad50 strain (AID 155);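 note: 0% = growth of vehicle-only cultures of the same strain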; settings: S. cerevisiae rad50 strain growth inhibition, hits give high values
Procedure, shortened: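 Growth of the mutant yeast was measured after compound exposure and referenced to vehicle-treated cultures.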

[2] = NCI Yeast Anticancer Drug Screen. Data for the mec2-1 strain (AID 157); settings: S. cerevisiae mec2-1 strain, hits give high values
Procedure, shortened: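 Vehicle-treated cultures served as reference for growth inhibition of compound-exposed mec2-1 yeast.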

[3] = NCI Yeast Anticancer Drug Screen. Data for the sgs1 mgt1 strain (AID 161);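 note: 0% = growth of cultures given vehicle only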; settings: S. cerevisiae sgs1 mgt1 strain, hits give high values
Procedure, shortened: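 Read-out: growth inhibition vs vehicle controls. Cells: mutant yeast strain deficient in DNA damage repair.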

[4] = NCI Yeast Anticancer Drug Screen. Data for the cln2 rad14 strain (AID 165);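 note: 0% = growth equal to vehicle treated cultures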; settings: S. cerevisiae cln2 rad14 strain, hits give high values
Procedure, shortened: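 Each compound was tested on cln2 rad14 yeast. Inhibition of growth was calculated against vehicle-exposed controls.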

[5] = NCI Yeast Anticancer Drug Screen. Data for the bub3 strain (AID 167); settings: S. cerevisiae bub3 mutant strain, hits give high values
Procedure, shortened: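 Whole-cell yeast assay. The mutant strain was incubated with compounds, and growth inhibition was determined by comparison with vehicle-treated cells.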

[6] = NCI Yeast Anticancer Drug Screen. Data for the mlh1 rad18 strain (AID 175); settings: S. cerevisiae mlh1 rad18 strain growth inhibition, hits give high values
Procedure, shortened: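 Vehicle-treated cultures served as the reference for growth inhibition in a yeast strain carrying DNA damage repair alterations exposed to each compound.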

[7] = at 5.0 µM (retest, dose inferred, filed as 0.5)
[8] = at 50.0 µM (retest, dose inferred, filed as 5.0)

SMILES | growth inhibition [1, 7] | growth inhibition [1, 8] | growth inhibition ([1]; at 50.0 µM) | growth inhibition [2, 7] | growth inhibition [2, 8] | growth inhibition ([2]; at 50.0 µM) | growth inhibition [3, 7] | growth inhibition [3, 8] | growth inhibition ([3]; at 50.0 µM) | growth inhibition [4, 7] | growth inhibition [4, 8] | growth inhibition ([4]; at 50.0 µM) | growth inhibition [5, 7] | growth inhibition [5, 8] | growth inhibition ([5]; at 50.0 µM) | growth inhibition [6, 7] | growth inhibition [6, 8] | growth inhibition ([6]; at 50.0 µM)
O=c1ccc2nc3ccccc3ccc-2c1 | -159% | -139% | 23% | -53% | -55% | 15.2% | -61% | -64% | 18.3% | -46% | -58% | 20.6% | -63% | -79% | 62% | -117% | -110% | 62.5%
CC1CCC2(C)C(CC=C(C=O)C2(O)C=O)C12CO2 (configuration not stated) | 99% (active) | 99% (active) | 93.4% (active) | 99% (active) | 99% (active) | 95.3% (active) | 99% (active) | 99% (active) | 94.5% (active) | 99% (active) | 99% (active) | 92.9% (active) | 99% (active) | 54% | 93.8% (active) | 99% (active) | 99% (active) | 93.5% (active)
O=C(c1ccccc1)C1C(c2ccccc2)OP(c2ccccc2)(c2ccccc2)(c2ccccc2)C1c1ccccc1 (configuration not stated) | 83% (active) | 99% (active) | 99.7% (active) | 96% (active) | 99% (active) | 99.8% (active) | 83% (active) | 100% (active) | 99.8% (active) | 56% | 99% (active) | 99.5% (active) | 80% (active) | 99% (active) | 99.6% (active) | 84% (active) | 99% (active) | 99.8% (active)
CCCOC(=O)C(Br)C(Br)C(=O)OCCC (configuration not stated) | 60% | 97% (active) | 90.5% (active) | 57% | 98% (active) | 93% (active) | 36% | 100% (active) | 93.5% (active) | 59% | 101% (active) | 91% (active) | 46% | 100% (active) | 91.8% (active) | 44% | 98% (active) | 90.5% (active)
CCCCCCCCCCC[n+]1ccc(C#N)cc1 | -6% | 64% | 91.8% (active) | 10% | 84% (active) | 57.7% | 14% | 91% (active) | 92.5% (active) | 16% | 56% | 76.8% (active) | -5% | 75% (active) | 77.6% (active) | 10% | 76% (active) | 91.6% (active)
CCOC(=O)CC1C(=O)N(c2nc(-c3ccc(Br)cc3)cs2)N=C1C (configuration not stated) | 2% | 2% | 43.5% | 2% | 37% | 23.1% | 3% | 7% | 60.7% | -2% | -9% | 32.3% | -23% | -8% | 4.05% | 2% | -19% | 75.8% (active)
O=[N+]([O-])c1c(O)cccc1O | 45% | 98% (active) | 99% (active) | 17% | 99% (active) | 99.2% (active) | 29% | 99% (active) | 99.2% (active) | 24% | 99% (active) | 98% (active) | 14% | 99% (active) | 98.9% (active) | 36% | 99% (active) | 98.5% (active)
C=CC1(C)CCC2C(=CCC3C(C)(C(=O)O)CCCC23C)C1 (configuration not stated) (tested in a mixture with another compound) | -5% | 61% | 65.1% | 0% | 87% (active) | 74.2% (active) | -5% | 59% | 32.4% | -28% | 66% | 76.8% (active) | -17% | 66% | 64.2% | 6% | 84% (active) | 72% (active)
O=[N+]([O-])c1ccc(Cl)c(C(Nc2nncs2)Nc2nncs2)c1 | -2% | 91% (active) | 49.1% | 2% | 70% (active) | 23.9% | -3% | 61% | 61.7% | 18% | 84% (active) | 36.3% | -5% | 92% (active) | 20.4% | -13% | 84% (active) | 51.8%
O=C1OC(c2ccc(O)cc2)=C(c2ccccc2)C1c1ccccc1 (configuration not stated) | 9% | 36% | 99.4% (active) | -7% | 29% | 99.5% (active) | -10% | 47% | 99.5% (active) | 4% | 26% | 99.5% (active) | 2% | 29% | 99.4% (active) | 10% | 67% | 99.5% (active)
O=C(O)c1ccc(N=CC2CO2)cc1 (configuration not stated) | 23% | 11% | -2% | 44% | 64% | 0.45% | 13% | 10% | 7.05% | 96% (active) | 99% (active) | 21.8% | 90% (active) | 98% (active) | -10% | 32% | 22% | -3.15%
CCSc1nnc(CSc2nc(-c3ccccc3)c(-c3ccccc3)[nH]2)n1-c1ccccc1 | 35% | 35% | 79.1% (active) | 30% | 30% | 68.7% | 32% | 32% | 76.7% (active) | 26% | 26% | 74.5% (active) | 25% | 25% | 63.9% | 28% | 28% | 62.5%
CC(C)(C)OC(=O)Nc1cccc(Cl)c1 | 11% | 71% (active) | 73.2% (active) | -4% | 12% | 14.8% | -1% | 7% | 55.7% | -2% | -20% | 2.9% | 46% | -2% | 10.2% | 4% | 33% | 80.5% (active)
O=C1/C(=C\c2ccccc2)CCC/C1=C\O | -139% | -89% | 39.9% | -46% | -40% | 46.5% | -50% | -44% | 6.4% | -56% | -56% | 33.9% | -64% | -68% | 20% | -112% | -92% | 58.2%
O=c1[nH]cc(F)c(=O)n1C1CCCCO1 (configuration not stated) | 30% | 41% | 46% | 16% | 34% | 49.5% | 46% | 72% (active) | 71% (active) | 46% | 49% | 12.2% | 42% | 59% | 34.5% | 23% | 35% | 6.85%
COc1ccc(NC(=O)Nc2ccc(Cl)cc2)nn1 | -1% | 4% | -10% | -4% | -3% | 20.4% | -3% | 3% | 1.3% | -14% | -8% | 33.8% | -9% | -7% | -8.05% | -7% | 3% | -3.9%
[N-]=[N+]=Nc1c([N+](=O)[O-])c(Cl)nc2ccccc12 | 27% | 95% (active) | 86% (active) | 22% | 99% (active) | 90.7% (active) | 34% | 99% (active) | 92% (active) | 11% | 87% (active) | 90.5% (active) | 50% | 99% (active) | 90.6% (active) | 36% | 98% (active) | 88.2% (active)
CN(C)c1ccc(C=Nc2ccc(OCCCCCCCCCCC(=O)O)cc2)cc1 | 100% (active) | 100% (active) | 82.5% (active) | 100% (active) | 99% (active) | 59.9% | 77% (active) | 86% (active) | 76.7% (active) | 77% (active) | 92% (active) | 75% (active) | 73% (active) | 84% (active) | 84.5% (active) | 100% (active) | 100% (active) | 71.5% (active)
CN(C)CC/C(=N\Nc1ccc(Cl)c(Cl)c1)c1ccccc1 | 88% (active) | 99% (active) | 99.5% (active) | 69% | 100% (active) | 97.9% (active) | 98% (active) | 100% (active) | 99.6% (active) | 34% | 99% (active) | 99.5% (active) | 82% (active) | 100% (active) | 99.6% (active) | 95% (active) | 99% (active) | 99.2% (active)

Reference: PubChem BioAssay (NCI)
